# Measurements reported in ChEMBL document CHEMBL3988442, “University of Dundee, Small-Polar-MMV Screening Library” (2021).
# The whole screen tested about 48,000 compounds, of which about 13,000 (27%) showed an effect of 50% or more. The list shows a part of the results.
# Test system: Wolbachia pipientis
# Experiment: Anti-Wolbachia Cell-Based Screen
# Assay type: functional
# Set-up: scale not given: in the data most compounds retested in dose-response had high values
# Details: 5 µM
row,SMILES,Percent Effect [%]
1,Cn1cc(CN(CC2(O)CCNC2)C2CCCCC2)cn1 (configuration not stated),118.9
2,O=C(Cc1ccc2c(c1)OCO2)N1CCN(c2cnccn2)CC1,-5.983
3,COCCOc1ccc(NC(=O)N2CCCC2c2ccncc2)cn1 (configuration not stated),-3.019
4,O=C(O)C(F)(F)F.O=C(O)C(F)(F)F.O=C(c1cccnc1)N1Cc2nccn2CC(COc2cccnc2)C1 (configuration not stated),111
5,CC(C)NC(=O)[C@@H]1C[C@H](N)CN1C(=O)c1cc2ccccc2[nH]c1=O,-13.02
6,O=S1(=O)C[C@@H]2[C@H](C1)N(Cc1ncc[nH]1)CCN2C/C=C/c1ccccc1,-2.971
7,CCc1nnc(CNC2CCCN(Cc3noc(C4CC4)n3)C2)o1 (configuration not stated),121.7
8,Cn1c(=O)oc2cc(Nc3ncc(C#N)cc3Cl)ccc21,-1.67
9,O=C(c1cnc(-c2cccs2)s1)N1CCCN2CCCC2C1 (configuration not stated),13.8
10,CCOC(=O)NC(C(=O)NCc1ccc(N2CCCCC2)nc1)C(C)C (configuration not stated),2.776
11,CC(C)Cc1cc(C(=O)NCCc2nnc(N)s2)n(C)n1,6.947
12,Cc1ccc(-c2nc(CSCCC(=O)NC(N)=O)co2)c(C)c1,110.2
13,Cc1cnn(CC2CN(Cc3csc(C(C)C)n3)CCO2)c1 (configuration not stated),144.1
14,CN(CC(=O)N(C)C(c1cccnc1)c1ccc(F)c(F)c1)C1CC1 (configuration not stated),12
15,Cc1ccc(N2C[C@H]3CCC[C@@H](CN4CCOCC4)[C@H]3C2)nn1.O=C(O)C(F)(F)F,7.309
16,CSCCNC(=O)c1coc(COc2ccc3sc(C)nc3c2)n1,-17.64

row,SMILES,Percent Effect [%]
1,Cc1noc([C@H]2CC[C@@H]3[C@@H](CCN3S(C)(=O)=O)O2)n1,5.645
2,COC(=O)c1sccc1S(=O)(=O)NCCC(O)c1ccco1 (configuration not stated),-8.026
3,CN(Cc1ccccc1)C(=O)CCN1CCC2(CC1)[C@H](O)C[C@@H]2O,-5.462
4,Cc1cc(-c2nn(C)c(Cl)c2CN2CC[C@@](O)(C3CCC3)[C@H](C)C2)no1,9.361
5,N#Cc1nccnc1N1CCN(CCOCc2ccccc2)CC1,4.216
6,CCOCC1CN(C(=O)N(C)C)Cc2nnn(CC3CC3)c21 (configuration not stated),-7.85
7,COc1ccc(CNC(Cc2ccsc2)c2ccc(C)cn2)c(OC)c1 (configuration not stated),101.2
8,CCc1ccc(C2CC(=O)Nc3cc(NS(C)(=O)=O)ccc32)o1 (configuration not stated),85.79
9,CC(C1CCN(Cc2c(Cl)ccc(O)c2Cl)CC1)N1CCN(C)CC1 (configuration not stated),2.442
10,CC(C)NC(=O)c1cc2c(nc1N(C)C)CCN(S(=O)(=O)C1CC1)CC2,-5.433
11,CSc1ccc(OCCN2CCC(n3cncn3)CC2)cc1,98.24
12,O=C(CCn1ccc2ncccc2c1=O)N1CCCC1,-7.075
13,COCCCn1ccc(NC2CCOCC2)n1,12.54
14,O=C(CN1CCc2[nH]c3ccccc3c2C1)NCc1ccco1,-4.019
15,COCCN1Cc2ccnn2CC(COCc2cccnc2)C1 (configuration not stated),-11.51
16,Cc1cc(C)nc(CN(C)c2nc(C3CCCC3)nc3c2cnn3C)c1,180.1
